The list is not random: actives were taken first. Their share in the collection is about 7.4%.
ELG1 genotoxic – induces genotoxicity in HEK293T cells with luciferase-tagged ELG1; HEK293T ELG1-luciferase reporter, luminescence, 16 h; Potency, µM (titrated, usually from 46 µM), inactives show top-dose activity change, positive = activation, most hits filed as activators; hit rate 1.3% among 330,000; note: % of control where 0% means no effect; nearly all actives have a fitted effect of over 60% in size
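After overnight (16 hr) compound treatment at 37 °C, ELG1-luciferase HEK293T cells were lysed with ONE-Glo; luminescence quantified 30 min later at room temperature.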
Rab9 promoter act – activators of Rab9 promoter | Huh7 Rab9 promoter-luciferase reporter, luminescence, 24 h | Potency, µM (titrated, usually from 9.22 µM), without a hit: at the highest dose activation, negative = inhibition, most hits filed as activators | hit rate 2.8% among 320,000 | AID 485297; note: % of control where 0% means no effect; nearly all actives have a fitted effect of over 60% in size
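Quantitative HTS format; Huh7 Rab9-luciferase reporter cells (1500/well) receive compound 2 h post-plating, incubate 24 h at 37 °C, then get luciferase reagent for 10 min before luminescence reading.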
SMN2 splice enh – enhancers of SMN2 splice variant expression; HEK293 SMN2-luciferase splicing reporter, luminescence, 30-36 h; hit rate 2.8% among 210,000; Potency, µM (series often up to 46.1 µM), without a hit: top-dose activity change, positive = activation, hits mostly activators; note: % of control where 0% means no effect; nearly all actives have a fitted effect of over 55% in size
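qHTS luciferase splicing reporter: luminescence rises when SMN2 exon 7 is included in transfected HEK293 cells. Compound exposure lasted 30-36 h at 37C, with 4.5 mM final sodium butyrate as control, followed by a ONE-Glo read.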
FLuc counter – inhibits or activates purified firefly luciferase, miR-21 counter-screen. hit rate 6.9% among 360,000. Potency, µM (doses to about 57.5 µM), for the others: at the highest dose activity change, negative = inhibition, usual class: inhibitors. purified FLuc, Km substrates, luminescence inhibition. P08659;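 note: plate controls were vehicle for no effect and reference inhibitor for full effect; nearly all actives have a fitted effect of over 55% in size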
Target sequence (P08659 whole entry, looked up): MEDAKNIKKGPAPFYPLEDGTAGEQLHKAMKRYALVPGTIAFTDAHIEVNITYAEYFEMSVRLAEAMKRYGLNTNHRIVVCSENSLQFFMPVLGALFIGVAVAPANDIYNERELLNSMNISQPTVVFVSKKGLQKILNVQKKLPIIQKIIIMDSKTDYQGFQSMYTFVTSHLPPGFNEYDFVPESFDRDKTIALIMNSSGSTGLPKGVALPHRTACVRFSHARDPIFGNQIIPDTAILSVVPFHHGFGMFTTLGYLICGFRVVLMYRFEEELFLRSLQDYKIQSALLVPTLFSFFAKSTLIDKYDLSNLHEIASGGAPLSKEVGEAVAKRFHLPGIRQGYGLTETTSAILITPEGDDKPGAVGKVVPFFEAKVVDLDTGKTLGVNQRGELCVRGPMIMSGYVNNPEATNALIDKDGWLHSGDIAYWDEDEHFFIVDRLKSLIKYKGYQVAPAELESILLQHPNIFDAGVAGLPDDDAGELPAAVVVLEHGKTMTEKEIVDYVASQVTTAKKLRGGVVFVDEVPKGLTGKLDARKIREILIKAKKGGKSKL
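Biochemical qHTS of compounds, final roughly 60 µM downward over six points, against 10 nM purified firefly luciferase using Km concentrations of substrates (10 uM D-luciferin, 10 uM ATP) in Tris acetate pH 7.5 buffer; luminescence output.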
KinaseGlo FLuc – blocks Kinase-Glo luciferase, a counter-screen artifact. Q27757. hit rate 0.28% among 200,000. Potency, µM (series often up to 38.3 µM), for inactives: at the top dose activity change, negative = inhibition, most hits filed as inhibitors. Kinase-Glo luciferase, ATP luminescence, 8 min; note: % is set by controls: 0 for no effect and ±100 for the full control effect; nearly all actives have a fitted effect of over 60% in size
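Inhibition of Kinase-Glo luciferase light generation was assessed at 10 uM ATP in pH 7.2 imidazole buffer, with luminescence measured after eight minutes at ambient temperature.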
NPC1 prom act – activators of NPC1 promoter; Huh7 NPC1 promoter luciferase reporter, 24 h; Potency, µM (top dose mostly 9.22 µM), inactives show at the highest dose activation, usual class: activators; hit rate 2.4% among 320,000; note: % of control where 0% means no effect; nearly all actives have a fitted effect of over 60% in size
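Luciferase expression driven by the NPC1 promoter was measured in stably transfected Huh7 cells after a 24 h compound incubation, using a luciferase reagent and a luminescence read.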
* marks the source's active call; other numbers are inactive results; ? = inconclusive; nt = not tested or not shown; [ ] = another dose, or the depositor's remark. Calls come from the whole dose curve; as a rule, active = well fitted curve in the direction sought with a large enough effect; inconclusive = small, poorly fitted or top-dose-only effect, or another doubt; inactive = no such curve, though single readings can be large; an effect the other way counts as inactive or inconclusive. Potency is the fitted concentration of half-maximal effect.

SMILES	ELG1 genotoxic	Rab9 promoter act	SMN2 splice enh	FLuc counter	KinaseGlo FLuc	NPC1 prom act
CC(C)Oc1cccc(C(=O)NC2=NCCS2)c1	-17%	4µM*	5µM*	19µM*	1%	3.2µM*
COC(=O)COC(=O)c1ccccc1NC(=O)c1ccccc1	0%	-6%	-8%	?	0%	0%
COc1ccc2nc3c(cc2c1)Cc1ccccc1-3	nt	nt	0.5µM*	nt	13µM*	nt
COC(=O)c1sccc1-c1ccc(C(=O)Nc2cccc(Cl)c2)o1	14%	3.5µM*	?	9.5µM*	3%	?
O=C(O)COc1ccccc1/C=N/NC(=O)CSc1nnc(SCc2ccc(Cl)cc2)s1	-3%	5%	nt	9.5µM*	nt	13%
CCN(CC)S(=O)(=O)c1ccc2c(c1)c(=O)c(C(=O)NCCCN(C)c1ccccc1)cn2C	-14%	-5%	11µM*	3%	0%	-1%
Cc1cc(C(=O)COC(=O)CNC(=O)c2ccccc2)c(C)n1CC1CCCO1 (centres undefined)	8%	-12%	-6%	19µM*	-2%	-4%
COc1ccc(/C=N/NC(=O)c2ccc(COc3cccc4cccnc34)cc2)cc1O	-6%	-7%	nt	13µM*	nt	1%
Cc1cc(C)cc(NC(=O)CSc2nc(CSc3ccc(Cl)cc3)cc(=O)[nH]2)c1	-1%	0%	nt	-5%	nt	-3%
Cc1ccc(Nc2nc(N)nc(CCl)n2)cc1	17%	-49%	nt	1.9µM*	nt	-49%
Cc1cc(C)n(CCOC(=O)c2sc3ccccc3c2Cl)n1	11%	3%	-11%	8.5µM*	-3%	-2%
COc1cccc(NC(=O)C(=O)NCCC2CCCCN2S(=O)(=O)c2ccccc2)c1 (centres undefined)	5%	13%	nt	24µM*	nt	0%
O=C(Nc1ccc(-c2nc3cc(Cl)ccc3o2)cc1)c1cc(Br)ccc1Cl	nt	nt	-7%	?	nt	nt
Cc1c(Cc2ccccc2)sc(NC(=O)c2ccco2)c1C(N)=O	8%	-4%	-15%	7.6µM*	-1%	4%
Cc1noc(C)c1NC(=O)Nc1ccc2c(c1)C(=O)N([C@H](C)CO)C[C@H](C)[C@@H](CN(C)C(=O)Nc1ccc3c(c1)OCO3)O2	3%	nt	nt	nt	nt	nt
COc1ccc(NCC(=O)N/N=C/c2ccc3c(c2)OCCO3)cc1	-1%	-3%	?	19µM*	0%	2%
CCCCc1nnc(NC(=O)CCSc2ccccc2)s1	-1%	0%	-14%	0%	-1%	4%
Cc1ccccc1OCC(=O)N/N=C1\CCOc2c(C)cccc21	6%	?	12%	3%	-4%	27%
Clc1ccc(Nc2ccc(NCc3ccccc3)nn2)cc1	16%	-3%	-6%	?	-3%	-4%
CC1CCc2sc(C(=O)NC3CCCCC3)cc2C1 (centres undefined)	?	3.5µM*	nt	?	nt	1.8µM*
Cc1cccc(N2CC(C(=O)NCc3ccco3)CC2=O)c1C (centres undefined)	-2%	-2%	nt	-2%	nt	1%
C=CC1=C2C=C(C3CC3)N(Cc3ccco3)C=C2C(=O)C(C)(OC(=O)c2ccco2)C1=O (centres undefined)	nt	nt	0%[9.22 µM]	nt	-2%[7.66 µM]	nt
Cc1ccc2[nH]c(C(=O)NN=C3CCCCC3)c(-c3ccccc3)c2c1	-2%	1%	-11%	6%	-4%	-3%
COc1cc(C(=O)N/N=C/c2ccc(OC(=O)c3cccc(C)c3)cc2)ccc1O	4%	-5%	nt	?	nt	-2%
CCN(CC)c1ccc(/C=N/N2C(=O)c3ccccc3C2=O)cc1	0%	-2%	-15%	4.3µM*	-5%	0%
SMILES	ELG1 genotoxic	Rab9 promoter act	SMN2 splice enh	FLuc counter	KinaseGlo FLuc	NPC1 prom act
COCCn1c(C)cc(C(=O)CSc2cc(C)c3ccc(OC)cc3n2)c1C	2%	19%	nt	3µM*	nt	7%
CS(=O)(=O)N1N=C(c2ccco2)CC1c1ccc(Cl)cc1Cl (centres undefined)	1%	-4%	nt	0%	nt	-3%
Cc1ccccc1-n1c([C@@H]2C[C@H]2c2ccccc2)n[nH]c1=S	-2%	-3%	nt	-1%	nt	-8%
CCC(C(=O)N1CCN(c2ccccc2F)CC1)n1nc(C)c2sc3ccccc3c2c1=O (centres undefined)	nt	nt	nt	15µM*	nt	nt
COc1ccc(C(=O)c2ccccc2O)c(O)c1	5%	2%	2%	1%	-4%	-1%
CCOc1ccc(C2=Nc3ccccc3C(c3ccc(N4CCOCC4)cc3)=NN2)cc1	10%	2.8µM*	?	?	-6%	?
COc1ccc(C(CC(=O)c2ccccc2)S(=O)(=O)c2ccc(C)cc2)cc1 (centres undefined)	?	4µM*	?	0.76µM*	-20%	2.2µM*
N=C1/C(=C\c2ccc(OC(=O)c3ccccc3)cc2)C(=O)N=C2SC(N3CCOCC3)=NN12	12%	4%	nt	?	nt	-3%
CC(C)c1ccc(OCC(=O)N2CCCCCC2)c(Br)c1	?	2.8µM*	25%	21µM*	0%	?
CCCn1c(SCC(=O)N2c3ccccc3CC2C)n[nH]c1=O (centres undefined)	2%	-7%	nt	2%	nt	-1%
COc1cccc(C(=O)OCC(=O)NCCNC(=O)COC(=O)c2cccc(OC)c2OC)c1OC	-1%	0%	nt	-1%	nt	0%
COc1ccc(-c2csc(NC(=O)CCN3C(=O)C4CC=CCC4C3=O)n2)cc1OC (centres undefined)	-2%	1%	nt	17µM*	nt	2%
O=C(Nc1nc(-c2ccccn2)cs1)c1ccco1	?	10%	-85%	?	-3%	24%
O=C(Cc1ccccc1)N/N=C/c1ccc2c(c1)OCO2	?	4µM*	16µM*	15µM*	-1%	2.5µM*
CCOC(=O)c1cccc(NC(=O)c2cc3c(=O)n(Cc4ccccc4)ccc3nc2C)c1	nt	nt	nt	1%	nt	nt
CCc1ccc(-c2ccc(C(=O)O)cc2)nc1	10%	3.5µM*	?	8.5µM*	-6%	?
CCOC(=O)CC(=O)CSc1nc2c(cc1C#N)CCC2	2%	6%	-4%	13µM*	-1%	-2%
O=C(Nc1ccccc1Cl)c1sccc1-c1ccccc1	0%	-3%	nt	2%	nt	-5%
O=[N+]([O-])c1ccccc1N/N=C/c1cc2ccccc2nc1Cl	?	?	-16%	?	-6%	?
COc1ccc(-c2cc(-c3c(O)c(OC)c4occc4c3OC)[nH]n2)cc1	-2%	3%	-35%	17µM*	0%	-1%
CC(C)(C)c1ccc(OCC(=O)N2CCN(c3ncccn3)CC2)cc1	-1%	10%	nt	?	nt	4%
COCCn1c(C)cc(C(=O)CSc2nc3ccccc3s2)c1C	?	0.5µM*	-77%	0.54µM*	-13%	0.35µM*
CN(C)c1ccc(-c2nc3ccccc3n2C)cc1	?	0.22µM*	0.63µM*	0.27µM*	10µM*	0.32µM*
CCC(=O)N1CCc2cc(CNC(=O)c3cccc(N(C)C)c3)ccc21	nt	nt	nt	-14%	nt	nt
CCOc1ccc(C(=O)NCc2nnnn2-c2ccc(C)c(C)c2)cc1OCC	nt	nt	nt	-3%	nt	nt
COc1ccc2oc(=O)c(C(=O)Nc3cccc(C(C)=O)c3)cc2c1	8%	?	nt	4.8µM*	nt	28%
